Only some compounds are listed: those with a hit (about 4.3% of all), similar ones and a draw of the others.
HSF-1 act – increases HSF-1 driven luciferase reporter signal | NIH3T3-HGL HSF-1 luciferase reporter, MG132, 8 h; 100% = twice DMSO control signal | activation, % at 9 µM | 300,000 tested, 1.7% active;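 active means mean replicate activation of at least 50% with a set share of replicates each reaching 50%; inconclusive means only one of those two conditions met; inactive means mean below 50% and too few replicates reaching it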
HSF1 inh – HSF1 inhibition; NIH3T3-HGL HSE-luciferase, MG132-induced, luminescence 8 h; hits give low values; activity change, negative = inhibition, % at 7.5 µM (by protocol); 300,000 tested, 0.77% active;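 active means more than half of replicate wells show activity change below -50%, luminescence cut by over half; inconclusive means some wells, but at most half, below -50%; inactive means no replicate well below -50%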;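 further: luciferase reports HSF-1 transcriptional activity via heat shock element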
esBAF inh – SWI/SNF esBAF complex inhibition; mouse ES cells, Bmi1-luciferase knock-in reporter, 24 h; 100% = twice the neutral-well signal; reporter increase, % at 12.5 µM; 350,000 tested, 2% active; in the data active means activation above about 40%; inconclusive means no clear call, values can overlap the other calls;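 further: a rise in the Bmi1 reporter signal indicates esBAF inhibition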
SMARCA2 act – activators of SMARCA2 function; MG213 cells, MMTV-luciferase reporter, dexamethasone, overnight; activation, % at 9.1 µM; 370,000 tested, 1% active; in the data active means activation above about 7.8%
MITF act – activators of MITF-driven TRPM1 promoter activity in SK-MEL-5 cells. SK-MEL-5 TRPM1-promoter luciferase, 24 h; % of positive control, neutral wells = 0. activation, % at 12.5 µM. 300,000 tested, 0.75% active. AID 588334;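 active means mean activation of at least 80% with every replicate also reaching 80%; inconclusive means mean reaches 80% but some replicate falls short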
Wnt act – activators of Wnt/beta-catenin signaling. Wnt/beta-catenin reporter cell assay, activator, plate reader. activation, % at 9.35 µM. 300,000 tested, 1.2% active. AID 743398; in the data active means activation above about 30%, passing the limit was not always enough; inconclusive means no clear call, values can overlap the other calls
Of the large screens only hits and unclear results are named; the others gave an inactive call.

C[C@@H]1CN([C@H](C)CO)C(=O)Cc2cc(NC(=O)Cc3ccccc3)ccc2O[C@H]1CN(C)C	none (no result: HSF-1 act, HSF1 inh, SMARCA2 act, MITF act, Wnt act)
Cc1noc(C)c1S(=O)(=O)Nc1ccc2c(c1)C(=O)N([C@H](C)CO)C[C@@H](C)[C@@H](CN(C)Cc1ccc(C(=O)Nc3ccccc3N)cc1)O2	none (no result: HSF-1 act, HSF1 inh, SMARCA2 act, MITF act, Wnt act)
CCCCN1C(=O)C(=O)N(CC(=O)c2ccc3c(c2)OCO3)C1=O	none
O=C(Nc1ccccc1)OCCOc1ccccc1	HSF1 inh inconclusive, esBAF inh 52 (no result: Wnt act)
O=C(C[C@H]1C[C@@H]2c3cc(NC(=O)C4CCOCC4)ccc3O[C@@H]2[C@H](CO)O1)NCc1ccncc1	none (no result: HSF-1 act, HSF1 inh, SMARCA2 act, MITF act, Wnt act)
COc1ccc(C(O)c2ncc(-c3ccccc3F)[nH]2)cc1 (stereo not given)	none (no result: HSF-1 act, HSF1 inh, MITF act)
C[C@H]1CN([C@@H](C)CO)S(=O)(=O)c2ccc(C#Cc3ccccc3)cc2O[C@H]1CN(C)C(=O)CN(C)C	none (no result: HSF-1 act, HSF1 inh, SMARCA2 act, MITF act, Wnt act)
Cc1ccc(S(=O)(=O)Nc2ccc3c(c2)C(=O)N([C@@H](C)CO)C[C@@H](C)[C@@H](CN(C)CC2CCCCC2)OCCCC[C@@H](C)O3)cc1	none (no result: HSF-1 act, HSF1 inh, SMARCA2 act, MITF act, Wnt act)
COC(=O)c1ccc(CN2C(=O)NC3(CCC(C)CC3)C2=O)o1 (stereo not given)	none (no result: MITF act)
C[C@@H]1CN([C@H](C)CO)C(=O)Cc2cc(NC(=O)C3CCCCC3)ccc2O[C@H]1CN(C)Cc1ccc(C(=O)O)cc1	none (no result: HSF-1 act, HSF1 inh, SMARCA2 act, MITF act, Wnt act)
CCCNC(=O)N1C[C@H](C)[C@@H](OC)CN(C)C(=O)c2cc(NC(C)=O)ccc2OC[C@@H]1C	none (no result: HSF-1 act, HSF1 inh, SMARCA2 act, MITF act, Wnt act)
O=C1c2ccccc2C(=O)C1c1ccnc2ccccc12	Wnt act 43.4
O=C(Nc1ccc(Cl)cc1)Nc1cccc(C(=O)O)c1	none (no result: esBAF inh)
COc1ccc(CNc2ccc([N+](=O)[O-])cn2)cc1	esBAF inh 63
CCOC(=O)c1cnc(SCc2ccc(C)cc2)nc1N	HSF-1 act inconclusive, esBAF inh 61 (no result: Wnt act)
O=C(Nc1ccc(Cl)cn1)Nc1ccc(Cl)cn1	none (no result: esBAF inh)
CCCCN(C)C(=O)C1CCC(CNS(=O)(=O)c2ccc3c(c2)CC(C)N3C(=O)C2CC2)CC1 (stereo not given)	HSF-1 act 61
Cc1ccc(CONC(=O)c2ccc(C)cc2)cc1	esBAF inh 44, MITF act 95, Wnt act 38 (no result: HSF-1 act, HSF1 inh)
Brc1cnc2nc(SC/C=C/c3ccccc3)[nH]c2c1	HSF-1 act 62.2 (no result: esBAF inh, MITF act)
COc1ccc(-c2nnc(-c3cccs3)o2)cc1OC	HSF-1 act 60
Nc1ccc2nc3c(=O)n(C4CCCCC4)c(=O)[nH]c3nc2c1	Wnt act 43
C[C@@H]1CN([C@@H](C)CO)C(=O)c2cc(/C=C/c3ccccc3)cnc2O[C@@H]1CN(C)C(=O)c1cnccn1	none (no result: HSF-1 act, HSF1 inh, SMARCA2 act, MITF act, Wnt act)
C[C@@H]1CN([C@@H](C)CO)C(=O)c2cc(NC(=O)CCC(F)(F)F)ccc2O[C@@H](C)CCCCO[C@H]1CN(C)C(=O)C1CCCCC1	none (no result: HSF-1 act, HSF1 inh, SMARCA2 act, MITF act, Wnt act)
Cc1cc(NC(=O)c2ccccc2)ncc1NC(=O)c1cccs1	none (no result: esBAF inh)
CCOc1ccccc1-c1noc(CCCC(=O)NC2CCCCC2)n1	HSF-1 act 64 (no result: esBAF inh)
CC(C)(C)c1[nH]ncc1[N+](=O)[O-]	HSF-1 act 52.2 (no result: esBAF inh)
C/C=C/c1cnc2c(c1)C(=O)N([C@H](C)CO)C[C@H](C)[C@H](CN(C)C(=O)Nc1ccc(C(F)(F)F)cc1)O2	none (no result: HSF-1 act, HSF1 inh, SMARCA2 act, MITF act, Wnt act)
C/C(=N\NC(=O)c1ccc2c(c1)OCO2)c1ccc2c(c1)OCO2	esBAF inh 52.1
CC(C)NC(=O)NCC[C@H]1CC[C@H](NC(=O)Nc2ccccc2)[C@H](CO)O1	none (no result: HSF-1 act, HSF1 inh, SMARCA2 act, MITF act, Wnt act)
CCOc1ccc(C2N(c3ccc(F)cc3)C(=O)C3CCCN32)cc1OC (stereo not given)	HSF1 inh -52
C[C@@H]1CN([C@@H](C)CO)C(=O)c2cc(C#CC3CC3)cnc2O[C@@H]1CN(C)C(=O)c1ccccc1	none (no result: HSF-1 act, HSF1 inh, SMARCA2 act, MITF act, Wnt act)
Cc1ccc(S(=O)(=O)N(C)C[C@H]2Oc3ccc(NS(=O)(=O)c4cccs4)cc3CC(=O)N([C@H](C)CO)C[C@@H]2C)cc1	none (no result: HSF-1 act, HSF1 inh, SMARCA2 act, MITF act, Wnt act)
C[C@@H]1CCCCO[C@@H](CN(C)C(=O)Cc2ccccc2)[C@@H](C)CN([C@H](C)CO)C(=O)c2cc(NC(=O)Cc3ccccc3)ccc2O1	none (no result: HSF-1 act, HSF1 inh, SMARCA2 act, MITF act, Wnt act)
COC(=O)C[C@H]1CC[C@H]2[C@@H](COC[C@H](O)CN2S(=O)(=O)c2cn(C)cn2)O1	none (no result: HSF-1 act, HSF1 inh, SMARCA2 act, MITF act, Wnt act)
C/C(=N\NC(=O)c1ccccc1)c1ccc(NC(=O)c2cccs2)cc1	none (no result: esBAF inh)
C[C@H](CO)N1C[C@H](C)[C@@H](CN(C)C(=O)Nc2ccc(F)cc2)Oc2ccc(NC(=O)CCC(F)(F)F)cc2CC1=O	none (no result: HSF-1 act, HSF1 inh, SMARCA2 act, MITF act, Wnt act)
c1ccc(CNc2nc(N3CCN(Cc4ccccc4)CC3)nc3ccccc23)cc1	HSF1 inh -54.6 (no result: MITF act)
CNC(=O)/C(C#N)=C/c1ccc(-c2nc3ccccc3s2)o1	Wnt act 43 (no result: esBAF inh, MITF act)
C[C@@H]1CN([C@H](C)CO)C(=O)c2cccc(NC(=O)C3CC3)c2O[C@@H]1CN(C)S(=O)(=O)c1cn(C)cn1	none (no result: HSF-1 act, HSF1 inh, SMARCA2 act, MITF act, Wnt act)
Fc1ccccc1-c1nc(NCc2ccco2)c2ccccc2n1	none (no result: esBAF inh)
Cc1ccc2c(CC(=O)N3CCc4ccccc43)coc2c1	HSF-1 act 77.1 (no result: esBAF inh, Wnt act)
COc1ccc(NC(=O)C/C(C)=N/NC(=O)C(=O)Nc2cccc(Cl)c2C)c(OC)c1	none (no result: esBAF inh)
C[C@H](CO)N1C[C@H](C)[C@@H](CN(C)S(=O)(=O)c2ccc(C(F)(F)F)cc2)OCc2ccccc2-c2ccccc2C1=O	none (no result: HSF-1 act, HSF1 inh, SMARCA2 act, MITF act, Wnt act)
Cc1nnsc1C(=O)Nc1cc(Cl)ccc1Cl	Wnt act 42.0 (no result: MITF act)
Cc1ccc(C(=O)Nc2cccc(-c3cnc4ccccc4n3)c2)cc1	HSF1 inh -61 (no result: Wnt act)
Cc1ccc(C(=O)OCC(=O)N2CCc3ccccc32)cc1	esBAF inh inconclusive, MITF act 108.0
O=C1C2C3CCC(C3)C2C(=O)N1c1ccc(OS(=O)(=O)c2ccccc2)cc1 (stereo not given)	Wnt act 34 (no result: esBAF inh)
O=C(C[C@H]1CC[C@@H]2[C@H](COC[C@@H](O)CN2C(=O)Nc2ccc(F)cc2)O1)NCCc1ccccc1	none (no result: HSF-1 act, HSF1 inh, SMARCA2 act, MITF act, Wnt act)
Cc1noc(C)c1NC(=O)N(C)C[C@H]1OCCCC[C@@H](C)Oc2ccc(NC(=O)NC3CCCCC3)cc2C(=O)N([C@H](C)CO)C[C@@H]1C	none (no result: HSF-1 act, HSF1 inh, SMARCA2 act, MITF act, Wnt act)
O=C(Nc1ccccc1)OCCOc1ccccc1Br	esBAF inh 45 (no result: MITF act)
O=C(Nc1ccccc1F)N[C@H]1C=C[C@@H](CC(=O)N2CCCCC2)O[C@H]1CO	none (no result: HSF-1 act, HSF1 inh, SMARCA2 act, MITF act, Wnt act)
Cc1ccnc(NC(=S)NC(=O)c2cccs2)c1	Wnt act 34 (no result: esBAF inh)
N[C@@H]1CC[C@@H](CCn2cc(C3CCCCC3)nn2)O[C@H]1CO	none (no result: HSF-1 act, HSF1 inh, SMARCA2 act, MITF act, Wnt act)
O=C(c1ccc(F)cc1)N1CCN(Cc2ccccc2)CC1	none
O=C(Nc1ccc(-c2nc3ccccc3o2)cc1)c1ccc(N2CCOCC2)c([N+](=O)[O-])c1	none (no result: esBAF inh)
O=c1c(Cl)c(O)c2cccc3c4ccccc4n1c23	HSF-1 act 78.5 (no result: esBAF inh)
Cc1ccc(NC(=O)/C(C#N)=C/c2cccs2)c(C)c1	HSF-1 act 53 (no result: esBAF inh, Wnt act)
COc1cccc(CNC(=O)C[C@@H]2CC[C@H]3[C@@H](COc4ccc(NC(C)=O)cc4C(=O)N3C)O2)c1	none (no result: HSF-1 act, HSF1 inh, SMARCA2 act, MITF act, Wnt act)
CCCN(C)C[C@H]1Oc2cc(-c3ccc(C#N)cc3)ccc2S(=O)(=O)N([C@@H](C)CO)C[C@H]1C	none (no result: HSF-1 act, HSF1 inh, SMARCA2 act, MITF act, Wnt act)
Fc1ccccc1/C=N/Nc1ccc(Cl)nn1	esBAF inh 55
O=C(CCn1c(=S)oc2ccccc21)NC1CCCCCC1	HSF1 inh -70.6

Screening results from PubChem BioAssay.
